Screens from PubChem.
An excerpt weighted towards active compounds, which were near 9% of everything screened.
JMJD2A Tudor inh – inhibitors of human JMJD2A Tudor domain | O75164 | AlphaScreen JMJD2A-Tudor / H3K4me3 peptide binding | Potency, µM (highest dose often 114 µM), inactives show at the highest dose activity change, negative = inhibition, usual class: inhibitors | 390,000 tested, 4.4% active; also: % is scaled to controls: 0 for no effect and ±100 for the full control effect; nearly all actives have a fitted effect of over 50% in size
12-LOX inh – inhibitors of human 12S-lipoxygenase ALOX12. 580,000 tested, 1.1% active. Potency, µM (highest dose often 108 µM), without a hit: at the highest dose activity change, negative = inhibition, hits mostly inhibitors. AID 1671190. purified 12hLO, xylenol orange hydroperoxide absorbance; also: % is scaled to controls: 0 for no effect and ±100 for the full control effect
Target sequence (P18054 whole entry, looked up): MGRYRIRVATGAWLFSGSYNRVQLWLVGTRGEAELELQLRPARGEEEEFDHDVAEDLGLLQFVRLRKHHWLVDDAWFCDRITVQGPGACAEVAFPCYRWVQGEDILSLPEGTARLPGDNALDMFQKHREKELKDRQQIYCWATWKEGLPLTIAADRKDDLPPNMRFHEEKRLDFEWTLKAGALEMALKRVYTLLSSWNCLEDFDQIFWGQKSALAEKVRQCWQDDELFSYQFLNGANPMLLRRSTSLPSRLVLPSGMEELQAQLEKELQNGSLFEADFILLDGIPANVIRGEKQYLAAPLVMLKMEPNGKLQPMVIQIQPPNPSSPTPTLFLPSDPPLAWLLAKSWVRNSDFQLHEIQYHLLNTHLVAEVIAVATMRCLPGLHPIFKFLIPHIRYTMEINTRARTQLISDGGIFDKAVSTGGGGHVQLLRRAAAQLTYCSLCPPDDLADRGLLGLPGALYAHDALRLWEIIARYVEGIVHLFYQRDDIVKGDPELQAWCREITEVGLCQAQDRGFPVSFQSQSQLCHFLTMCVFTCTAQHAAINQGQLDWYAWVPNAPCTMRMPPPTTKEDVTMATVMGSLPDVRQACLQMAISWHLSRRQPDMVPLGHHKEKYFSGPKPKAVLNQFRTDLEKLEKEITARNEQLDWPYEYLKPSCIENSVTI
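Hydroperoxide product was detected by ferrous iron/xylenol orange as the 573 to 405 nm absorbance ratio. Arachidonic acid at 40 uM (final) was turned over for 30 min at room temperature by 150 nM human 12hLO, pH 7.0 Hepes buffer, after 15 min compound preincubation.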
HP1b chromo inh – blocks HP1-beta chromodomain binding to methylated histone tails. P83916. AlphaScreen HP1-beta / biotin-H3K9me3 peptide binding. Potency, µM (top dose mostly 114 µM), for the others: at the top dose activity change, negative = inhibition, most hits filed as inhibitors. 390,000 tested, 0.56% active; also: nearly all actives have a fitted effect of over 70% in size
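Compound inhibition of the preformed complex between 50 nM HP1-beta and 50 nM biotinylated H3K9me3 peptide was read by AlphaScreen. Buffer was PBS pH 7.4 with 0.01% Tween-20. Incubations ran 30 min at room temperature, with 10 ug/mL donor/acceptor beads.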
PLK1 PBD inh – blocks phosphopeptide binding to human PLK1 polo-box domain; P53350; Plk1 PBD binding of FITC phosphopeptide, fluorescence polarization; 360,000 tested, 2.8% active; Potency, µM, without a hit: max response, negative = inhibition, hits mostly inhibitors; also: series mostly up to about 57 µM; % is scaled to controls: 0 for no effect and ±100 for the full control effect; nearly all actives have a fitted effect of over 65% in size
BAZ2B inh – BAZ2B (human) inhibition | Q9UIF8 | AlphaScreen BAZ2B-H3K14Ac peptide displacement | Potency, µM (top dose mostly 114 µM), without a hit: top-dose activity change, negative = inhibition, most hits filed as inhibitors | 360,000 tested, 4.4% active | AID 504333; also: % is scaled to controls: 0 for no effect and ±100 for the full control effect; nearly all actives have a fitted effect of over 60% in size
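In this displacement format the biotinylated H3(5-23) peptide acetylated at Lys14 serves as ligand at 50 nM, with BAZ2B at 50 nM in PBS pH 7.4 containing 0.01% Tween-20. Donor and acceptor beads are 10 ug/mL final.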
G9a block – blocks human histone lysine methyltransferase G9a; Q96KQ7; G9a H3K9 monomethylation, AlphaScreen, 2 h; Potency, µM (series often up to 102 µM), for the others: at the top dose activity, negative = inhibition, usual class: inhibitors; 350,000 tested, 8.8% active; also: % is scaled to controls: 0 for no effect and ±100 for the full control effect; nearly all actives have a fitted effect of over 75% in size
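AlphaScreen detection with an anti-monomethyl H3K9 antibody quantified product after a 2 h room-temperature reaction containing 500 nM biotinylated H3K9 peptide, 20 µM SAM and 20 nM enzyme, which had been preincubated 15 min with compound.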
The depositor's hits bear a star; [ ] = another dose, or the depositor's remark. Calls follow the shape of the dose curve; as a rule, active = well fitted curve in the direction sought with a large enough effect; inconclusive = small, poorly fitted or top-dose-only effect, or another doubt; inactive = no such curve, though single readings can be large; an effect the other way counts as inactive or inconclusive. Potency is read from the fitted curve at half-maximal effect.

Screening C(=N\N1CCN(Cc2cccc3ccccc23)CC1)/c1cccnc1 returned JMJD2A Tudor inh 44.7µM*, 12-LOX inh 8.7%, HP1b chromo inh -41.8%, PLK1 PBD inh 3.4%, BAZ2B inh 39.8µM* and G9a block 50.1µM*.
`CSCCC(NC(=O)c1ccc(Cl)cc1)C(=O)OCC(=O)Nc1cc(Cl)ccc1C#N` (stereo not drawn) gave JMJD2A Tudor inh 5.7%, 12-LOX inh inconclusive, HP1b chromo inh 25.4%, PLK1 PBD inh 7.1%, BAZ2B inh -1.0% and G9a block -5.7%[59 µM].
`COc1ccc(C(C#N)=C2C=C(Cl)C(=NO)C=C2Cl)cc1` gave 12-LOX inh inconclusive and PLK1 PBD inh 21.2µM*.
CC1CCCC(NC(=O)CN2C(=O)NC(C)(c3ccccc3)C2=O)C1C (stereo not drawn) was read as JMJD2A Tudor inh -7.6%, 12-LOX inh -21.6%, HP1b chromo inh 37.2%, PLK1 PBD inh -1.4%, BAZ2B inh 7.7% and G9a block inconclusive.
Screening CCOC(=O)c1cnc2ccc(Cl)cc2c1Nc1ccc(N2CCOCC2)cc1 returned JMJD2A Tudor inh 35.5µM*, 12-LOX inh -23.7%, HP1b chromo inh inconclusive, BAZ2B inh 14.1µM* and G9a block 7.08µM*.
`COc1ccc(NC(=O)C[C@H]2C(=O)N(C3CCCCC3)C[C@@H]2C)cc1` gave 12-LOX inh -7.1% and PLK1 PBD inh 5.2%.
For C=CCn1c(CSCc2ccc(Cl)cc2)nnc1SCC(=O)NCc1ccccc1 the results were JMJD2A Tudor inh -22.4%, 12-LOX inh 0.0%, HP1b chromo inh 14.2%, PLK1 PBD inh -18.9%, BAZ2B inh 5.4% and G9a block -8.3%[12.7 µM].
Cc1ccc2c(c1)c1c3n2CCN(CCC(=O)O)C3CCC1 (stereo not drawn) was read as JMJD2A Tudor inh -16.6%, 12-LOX inh 12.3%, HP1b chromo inh 27.3%, PLK1 PBD inh -3.6%, BAZ2B inh inconclusive and G9a block 44.7µM*.
`CC(C)N=C1NN=C(c2cccs2)CS1` gave JMJD2A Tudor inh -6.8%[57.1 µM], 12-LOX inh 9.3%, HP1b chromo inh -11.5%, PLK1 PBD inh -17.9%, BAZ2B inh -13.7% and G9a block 20µM*.
For O=C(CSc1nnc(-c2ccccc2)c2ccccc12)NCC1CCCO1 (stereo not drawn) the results were G9a block -11.8%.
`COc1cc(OC)c(OC)cc1/C=C1\Oc2cc(OS(C)(=O)=O)ccc2C1=O` gave JMJD2A Tudor inh inconclusive, 12-LOX inh 9.8%, HP1b chromo inh -3.9%, PLK1 PBD inh 5.6%, BAZ2B inh -35.0% and G9a block 39.8µM*.
`Cc1c(C(O)CN2CCC(C(N)=O)CC2)c2ccccc2n1C` (stereo not drawn) gave JMJD2A Tudor inh -10.2%, 12-LOX inh inconclusive, HP1b chromo inh 15.3%, PLK1 PBD inh -4.8%, BAZ2B inh -8.9% and G9a block -6.8%[59 µM].
`c1ccc(OCCOCCN2CCc3ccccc3C2)cc1` gave JMJD2A Tudor inh -23.0%, 12-LOX inh -1.5%, HP1b chromo inh 35.5%, PLK1 PBD inh 0.9%, BAZ2B inh -1.7% and G9a block -44.6%[59 µM].
`COc1ccc(N2CCN(S(=O)(=O)c3ccc(-c4cc(C(F)(F)F)on4)s3)CC2)cc1` gave JMJD2A Tudor inh -5.2%, 12-LOX inh -13.3%, HP1b chromo inh 12.7%, BAZ2B inh -10.5% and G9a block 2.5%[59 µM].
CCC(CC)CN1C[C@]23C=C[C@H](O2)C(C(=O)N(C)CCn2ccnc2C)C3C1=O (stereo partly drawn) was read as 12-LOX inh -0.2%.
For OCC1(CCOc2ccccc2)CCN(Cc2ccc(OC(F)F)cc2)CC1 the results were JMJD2A Tudor inh -7.5%, 12-LOX inh -6.5%, HP1b chromo inh 13.8%, PLK1 PBD inh -19.4%, BAZ2B inh -12.2% and G9a block 4.5%.
Cc1cccc(/C=N/NC(=O)c2ccc3c(c2)OCCO3)c1O was read as 12-LOX inh -3.3%, BAZ2B inh 20µM* and G9a block 36.8%.
O=C(c1cccc(S(=O)(=O)N2CCN(c3ccccc3)CC2)c1)N1CCCCCCC1 was read as JMJD2A Tudor inh -31.1%, 12-LOX inh 2.3%, HP1b chromo inh 8.9%, PLK1 PBD inh -0.4%, BAZ2B inh -9.0% and G9a block 14.0%[0.501 µM].
Screening O=C(c1ccco1)N1CCN(C2CC(=O)N(c3ccc(C(F)(F)F)cc3)C2=O)CC1 (stereo not drawn) returned JMJD2A Tudor inh 4.9%, 12-LOX inh 337.6%, HP1b chromo inh 23.9%, PLK1 PBD inh -15.1%, BAZ2B inh -6.5% and G9a block -2.1%[12.7 µM].
For CC1(C)Cc2nc3sc(C(=O)NCCO)c(N)c3cc2CO1 the results were JMJD2A Tudor inh -22.1%, 12-LOX inh -21.6%, HP1b chromo inh 17.7%, PLK1 PBD inh -5.1%, BAZ2B inh 11.3% and G9a block 11.2µM*.
`COCCN1C(=O)c2ccccc2C(C(=O)Nc2ccc(OC)cc2)C12CCCC2` (stereo not drawn) gave 12-LOX inh -11.7%.
For COc1cc(CNc2ccc3[nH]c(=O)[nH]c3c2)ccc1OCc1ccc(F)cc1 the results were JMJD2A Tudor inh -6.3%, 12-LOX inh inconclusive, HP1b chromo inh 21.6%, PLK1 PBD inh 7.2%, BAZ2B inh -25.6% and G9a block inconclusive.
For CCOC(=O)c1nnc2c(Br)c(-c3ccccc3)nn2c1C the results were JMJD2A Tudor inh inconclusive, 12-LOX inh 0.0%, HP1b chromo inh inconclusive, PLK1 PBD inh 29.9µM*, BAZ2B inh -32.3% and G9a block -1.2%[59 µM].
`CC(C)c1nnc(NC(=O)CCC(=O)NC2CCCc3ccccc32)s1` (stereo not drawn) gave JMJD2A Tudor inh -10.9%, 12-LOX inh 11.3%, HP1b chromo inh 17.8%, PLK1 PBD inh -10.3%, BAZ2B inh -6.2% and G9a block 22.5%[59 µM].
Cc1ccccc1-c1noc(-c2ccccc2OCC(=O)Nc2ccccc2[N+](=O)[O-])n1 was read as JMJD2A Tudor inh 20µM*, 12-LOX inh 0.0%, HP1b chromo inh -11.2%, BAZ2B inh inconclusive and G9a block 14.1µM*.
Screening Cc1sc2nc3ccc(N4CCCC4)nn3c(=O)c2c1C returned JMJD2A Tudor inh -10.3%, 12-LOX inh -14.8%, HP1b chromo inh 11.2%, PLK1 PBD inh inconclusive, BAZ2B inh -1.8% and G9a block 35.5µM*.
For CCCNC(=O)N1CCOC[C@H](Oc2ccccc2)C1 the results were 12-LOX inh 32.5%[176 µM].
`CC1(C)Cc2nc3sc(C(=O)NCCCO)c(N)c3cc2CS1` gave JMJD2A Tudor inh -24.0%, 12-LOX inh 0.4%, HP1b chromo inh 19.3%, PLK1 PBD inh -18.5%, BAZ2B inh inconclusive and G9a block 25.1µM*.
